± gives the standard deviation of the averaged measurements.
system: Escherichia coli Nissle 1917; assay: area under OmniLog respiration curve over 48 h (OmniLog units x h); higher = more growth / nutrient utilisation; extreme values may be limits of the assay; details: nutrient role: C-Source, carboxylic acid; incubation: 48 h, 37 °C

SMILES | area under OmniLog respiration curve
O=C(CO)[C@@H](O)[C@H](O)[C@@H](O)C(=O)O [5-Keto-D-Gluconic acid] | 118 ± 140
O=CO [Formic acid] | 112 ± 190
O=C(O)CC(O)C(=O)O (racemic) [DL-Malic acid] | 8150 ± 730
COC(=O)CCC(=O)O [Mono-Methylsuccinate] | 1170 ± 950
C[C@@H](O)CC(=O)O [b-Hydroxybutyric acid] | 186 ± 53
O=C(O)[C@H](O)[C@@H](O)C(=O)O [L-Tartaric acid] | 34 ± 28
C[C@H](O)C(=O)O [L-Lactic acid] | 7880 ± 510
O=C(O)CCC(=O)C(=O)O [a-Ketoglutaric acid] | 5770 ± 360
O=C(O)CC(=O)O [Malonic acid] | 4.72
O=C(O)[C@H]1OC(O)[C@H](O)[C@@H](O)[C@H]1O (stereo partly drawn) [D-Galacturonic acid] | 10200 ± 880

same assay, conditions: nutrient role: sole nitrogen source (pyruvate carbon); incubation: 48 h, 37 °C

SMILES | area under OmniLog respiration curve
O=C1NC(=O)C(=O)N1 [Parabanic acid] | 556 ± 610
NCC(=O)N[C@@H](CCC(N)=O)C(=O)O | 8900 ± 1400
C[C@H](N)C(=O)N[C@@H](CCC(N)=O)C(=O)O | 8550 ± 1600
CCCCN [N-Butylamine] | 5.65 ± 1.6

same assay, conditions: nutrient role: sole phosphorus source (pyruvate carbon); incubation: 48 h, 37 °C

SMILES | area under OmniLog respiration curve
Nc1nc2c(ncn2[C@@H]2O[C@H](COP(=O)(O)O)[C@@H](O)[C@H]2O)c(=O)[nH]1 [Guanosine 5`-Monophosphate] | 9210 ± 900
Nc1ccn([C@@H]2O[C@H](COP(=O)(O)O)[C@@H](O)[C@H]2O)c(=O)n1 [Cytidine 5`-Monophosphate] | 8880 ± 960
O=P(O)(O)CP(=O)(O)O [Methylene Diphosphonic acid] | 618 ± 470
O=P(O)(O)OP(=O)(O)O [Pyrophosphate] | 9320 ± 480
N[C@@H](COP(=O)(O)O)C(=O)O [O-Phospho-L-Serine] | 8970 ± 510
Nc1ncnc2c1ncn2[C@@H]1O[C@H](COP(=O)(O)O)[C@@H](O)[C@H]1O [Adenosine 5`-Monophosphate] | 9380 ± 770
Nc1ncnc2c1ncn2[C@@H]1O[C@H](CO)[C@@H](O)[C@H]1OP(=O)(O)O [Adenosine 2`-Monophosphate] | 9880 ± 610
O=P(O)(O)O[C@H]1[C@H](OP(=O)(O)O)[C@@H](OP(=O)(O)O)[C@H](OP(=O)(O)O)[C@@H](OP(=O)(O)O)[C@H]1OP(=O)(O)O [Inositol Hexaphosphate] | 8630 ± 520

From the supplement of paper PMC9801561
